Measured values as given in the antibiotic and cytotoxicity screens of Wong et al. (2023).
In all, about 39,000 compounds went through this assay and about 3,300 (8.5%) were called active. Shown is part of a subset that was picked to be rich in actives.

Tested on: HepG2
Experiment: cytotoxicity call (relative viability < 0.9)
Conditions: 10 µM

Row | SMILES | cytotoxicity call
1 | NC(=O)CCN1CCn2c1nc1ccccc12 | inactive
2 | Cc1cccc(NC(=O)Nc2ccc3c(c2)C(=O)N(C)[C@@H]2CC[C@H](CC(=O)NCc4ccccc4Cl)O[C@H]2CO3)c1 | inactive
3 | Cc1noc(C)c1NC(=O)N(C)C[C@H]1Oc2ccc(NC(=O)Nc3ccc(C(F)(F)F)cc3)cc2CC(=O)N([C@H](C)CO)C[C@@H]1C | inactive
4 | CC(C)(C)NC(=O)[C@@H]1CN(Cc2cccnc2)CCN1C[C@@H](O)C[C@@H](Cc1ccccc1)C(=O)N[C@H]1c2ccccc2C[C@H]1O | inactive
5 | Cn1cnc(CCNC(=O)C[C@H]2CC[C@@H]3[C@H](COC[C@@H](O)CN3C(=O)Nc3ccc(Cl)cc3)O2)c1 | inactive
6 | Oc1cc(O)cc(O)c1 | inactive
7 | COCC(=O)Nc1ccc2c(c1)C(=O)N(C)C[C@@H](OC)[C@@H](C)CN(C(=O)c1ccccc1F)[C@@H](C)CO2 | inactive
8 | CN(C)CCCCNC(=O)[C@@H]1C[C@@H]2C(=O)N[C@@H](CCCCN)C(=O)N2[C@@H]1c1ccc(O)cc1 | inactive
9 | C[C@@H]1CN([C@@H](C)CO)C(=O)c2cc(NC(=O)Nc3ccc(F)cc3)ccc2O[C@@H]1CN(C)Cc1ccc(Cl)c(Cl)c1 | active
10 | COc1ccc(NC(=O)Nc2ccc3c(c2)C(=O)N([C@H](C)CO)C[C@@H](C)[C@@H](CN(C)Cc2ccncc2)OCCCC[C@@H](C)O3)cc1 | inactive
11 | CCOC(=O)[C@H]1C/C=C/C[C@H](C(=O)OCC)C(=O)O[C@H]2[C@@H](OC)O[C@H](CO)[C@@H](OC(=O)Nc3cccc(F)c3)[C@@H]2OC1=O | active
12 | Cc1noc(C)c1NC(=O)N(C)C[C@H]1Oc2c(NS(C)(=O)=O)cccc2C(=O)N([C@@H](C)CO)C[C@H]1C | inactive
13 | CCCN(C)C[C@H]1OCCCC[C@@H](C)Oc2ccc(NC(=O)Nc3ccc(C(F)(F)F)cc3)cc2C(=O)N([C@@H](C)CO)C[C@H]1C | active
14 | Cc1noc(C)c1S(=O)(=O)Nc1ccc2c(c1)CC(=O)N([C@H](C)CO)C[C@@H](C)[C@@H](CN(C)S(=O)(=O)c1cccs1)O2 | inactive
15 | C[C@H]1CN([C@@H](C)CO)C(=O)c2cc(NS(=O)(=O)c3ccc(Cl)cc3)ccc2O[C@H]1CN(C)Cc1ccc(Oc2ccccc2)cc1 | inactive
16 | C[C@H](CO)N1C[C@H](C)[C@@H](CN(C)Cc2ccc(C(F)(F)F)cc2)Oc2ccc(NC(=O)Nc3ccc4c(c3)OCO4)cc2CC1=O | inactive
17 | COc1ccccc1[C@@H](NC(=O)C1CCN(CCc2ccc(Br)cc2)CC1)c1ccccn1 | inactive
18 | Cc1ccc(S(=O)(=O)N2C[C@H](O)COC[C@H]3O[C@@H](CC(=O)NCc4ccc5c(c4)OCO5)CC[C@@H]32)cc1 | inactive
19 | C[C@@H]1CCCCO[C@H](CN(C)Cc2ccc(C(F)(F)F)cc2)[C@@H](C)CN([C@H](C)CO)C(=O)c2cc(NC(=O)NC3CCCCC3)ccc2O1 | active
20 | C[C@@H]1CCCCO[C@@H](CN(C)S(=O)(=O)c2ccc(Cl)cc2)[C@@H](C)CN([C@H](C)CO)C(=O)c2cc(NC(=O)Nc3ccccc3)ccc2O1 | inactive
21 | C[C@@H]1CN([C@H](C)CO)C(=O)c2cc(NC(=O)c3ccncc3)ccc2O[C@H]1CN(C)Cc1ccc(-c2ccccc2)cc1 | active

Row | SMILES | cytotoxicity call
22 | CCC(=O)NCc1nccc(N(C)C)n1 | inactive
23 | COc1ccc(S(=O)(=O)Nc2cccc3c2O[C@H](CN(C)Cc2ccc(Oc4ccccc4)cc2)[C@H](C)CN([C@@H](C)CO)C3=O)cc1 | active
24 | Cc1ccc(S(=O)(=O)N(C)C[C@@H]2Oc3ccc(NS(C)(=O)=O)cc3CC(=O)N([C@@H](C)CO)C[C@H]2C)cc1 | inactive
25 | C[C@H]1CN([C@@H](C)CO)C(=O)c2cc(Br)cnc2O[C@@H]1CN(C)S(=O)(=O)c1cn(C)cn1 | inactive
26 | C[C@@H]1CN([C@@H](C)CO)C(=O)c2cccc(NC(=O)Nc3ccc(C(F)(F)F)cc3)c2O[C@@H]1CN(C)Cc1ccc(C(F)(F)F)cc1 | inactive
27 | Cc1noc(C)c1S(=O)(=O)N(C)C[C@H]1Oc2ccc(NC(=O)NC(C)C)cc2CC(=O)N([C@@H](C)CO)C[C@@H]1C | inactive
28 | C[C@H](CO)N1C[C@H](C)[C@@H](CN(C)CC2CCCCC2)Oc2c(NC(=O)Nc3ccccc3)cccc2C1=O | inactive
29 | C[C@H]1CN([C@@H](C)CO)C(=O)c2cc(NS(=O)(=O)c3ccc(Cl)cc3)ccc2O[C@H]1CN(C)Cc1ccc(Cl)c(Cl)c1 | active
30 | CC1(C)SC2C(NC(=O)C(C(=O)[O-])c3ccccc3)C(=O)N2C1C(=O)[O-].[Na+].[Na+] (configuration not stated) | inactive
31 | C[C@H](CO)N1C[C@H](C)[C@@H](CN(C)Cc2ccc(Oc3ccccc3)cc2)Oc2ccc(NC(=O)Nc3cccc4ccccc34)cc2C1=O | inactive
32 | O=C(N[C@@H](c1ccccc1)c1ccc2ccccc2n1)C1CCN(Cc2ccc(Oc3ccccc3)cc2)CC1 | inactive
33 | O=C(C[C@H]1C=C[C@H](NC(=O)C2CC2)[C@H](CO)O1)NCCCN1CCOCC1 | inactive
34 | C[C@H](CO)N1C[C@H](C)[C@@H](CN(C)C(=O)Nc2ccc3c(c2)OCO3)OCCCC[C@H](C)Oc2ccc(NC(=O)Nc3ccc(C(F)(F)F)cc3)cc2C1=O | inactive
35 | CN(Cc1cnc2nc(N)nc(N)c2n1)c1ccc(C(=O)N[C@@H](CCC(=O)O)C(=O)O)cc1 | active
36 | O=C(C[C@H]1CC[C@@H]2[C@H](COC[C@H](O)CN2C(=O)C2CC2)O1)NCc1ccncc1 | inactive
37 | C[C@@H]1CN([C@@H](C)CO)C(=O)c2cccc(NC(=O)Nc3ccc(F)cc3)c2O[C@@H]1CN(C)C(=O)Nc1cccc2ccccc12 | inactive
38 | C[C@H](CO)N1C[C@H](C)[C@@H](CN(C)C(=O)Nc2cccc3ccccc23)OCCCC[C@H](C)Oc2ccc(NC(=O)CCC(F)(F)F)cc2C1=O | active
39 | COc1cccc(NC(=O)N(C)C[C@@H]2Oc3ncc(C#Cc4cccnc4)cc3C(=O)N([C@H](C)CO)C[C@@H]2C)c1 | inactive
40 | C[C@@H]1CN([C@H](C)CO)C(=O)c2cc(NC(=O)c3ccncc3)ccc2O[C@@H]1CN(C)Cc1ccc(Oc2ccccc2)cc1 | inactive
41 | COc1ccc2c3c([nH]c2c1)[C@H](CO)N(Cc1ccc(cc1)Cl)C[C@]13CCN(CCc2ccccc2)CC1 | active
42 | COCC#Cc1ccc2c(c1)O[C@H](CN(C)C(=O)C1CCCCC1)[C@H](C)CN([C@@H](C)CO)S2(=O)=O | inactive
